Tau fluor cs: Counterscreen qHTS for Inhibitors of Tau Fibril Formation, Fluorescence Polarization; tau K18 P301L Alexa594 fluorescence, heparin fibrillization; Potency, µM (highest dose often 57.7 µM), inactives show at the top dose activity change, negative = decrease; 0.93% of 280,000 active; AID 1463, 2008; further: potency means the concentration at half of the fitted maximal effect; nearly all actives have a fitted effect of over 55% in size
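Human tau K18 P301L (15 uM unlabeled, 0.24 uM Alexa 594-labeled) in 100 mM sodium acetate pH 7 with 20 uM heparin, 6 hr at 37 C. ThT 30 uM added, 1 hr ambient; Alexa 594 FP and total fluorescence read at 555/632 nm.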
Tau fibril ThT: qHTS for Inhibitors of Tau Fibril Formation, Thioflavin T Binding | Potency, µM (titrated, usually from 57.4 µM), inactives show at the top dose activity, negative = inhibition, hits mostly inhibitors | 2.1% of 270,000 active | recombinant tau K18 P301L (four-repeat tau fragment), heparin-induced fibrillization, ThT fluorescence; further: potency means the concentration at half of the fitted maximal effect; nearly all actives have a fitted effect of over 55% in size
Target sequence (P10636 561-689 P618L limits assumed): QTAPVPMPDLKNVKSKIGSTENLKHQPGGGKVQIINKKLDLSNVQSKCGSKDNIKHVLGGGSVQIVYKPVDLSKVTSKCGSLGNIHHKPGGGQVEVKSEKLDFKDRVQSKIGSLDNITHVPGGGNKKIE
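K18 P301L tau (15 uM + 0.24 uM Alexa 594-tagged), heparin 20 uM, NaOAc pH 7, 6 h 37 C; ThT 30 uM, 1 h RT, ex 450/em 510 nm.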
Coupling enz: qHTS Assay for Inhibitors of Fructose-1,6-bisphosphate Aldolase from Giardia Lamblia: Coupling assay counterscreen; coupling enzyme system counterscreen, AmpLite Red fluorescence; activity change, negative = inhibition, % at 58.2 µM, hits read low; 0.67% of 290,000 active; in the data active means activity change below about -30%
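First, compound is pin-transferred into glyceraldehyde-3-phosphate coupling-enzyme reagent at 57.5 uM final and held 10 min at RT. Next, substrate, coupling system and AmpLite Red are added. After 20 min RT, fluorescence (525/598 nm) is read.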
Tau fibril FP: qHTS for Inhibitors of Tau Fibril Formation, Fluorescence Polarization; K18 P301L tau heparin fibrillization, Alexa594 FP, 6 h; Potency, µM (series often up to 57.7 µM), inactives show top-dose activity, negative = inhibition, actives largely listed as inhibitors; AID 1468, 2008; 0.39% of 280,000 active; further: potency means the concentration at half of the fitted maximal effect; nearly all actives have a fitted effect of over 55% in size
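Recombinant K18 P301L […], labeled with Alexa 594 at 0.24 uM over 15 uM unlabeled; heparin inducer 20 uM final; 37 C, 6 hr; FP endpoint.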
KDM4E inh: qHTS Assay for Inhibitors of Human Jumonji Domain Containing 2E (JMJD2E); Lysine-specific demethylase 4E (Homo sapiens), B2RXH2; JMJD2E catalytic domain, FDH-coupled NADH fluorescence (FDH is formaldehyde dehydrogenase); Potency, µM (series often up to 57.1 µM), for the others: top-dose activity change, negative = inhibition, most hits filed as inhibitors; 1.6% of 230,000 active; active means well fitted inhibition curve with a large enough effect, not every such curve was filed as active; inconclusive means small, poorly fitted or top-dose-only effect, or another doubt; inactive means no such curve, though single readings can be large or run the other way;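 further: potency means the concentration at half of the fitted maximal effect; 0% = wells with enzyme and -100% = buffer wells without enzyme; nearly all actives have a fitted effect of over 50% in size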
Target sequence (B2RXH2 1-337 limits assumed): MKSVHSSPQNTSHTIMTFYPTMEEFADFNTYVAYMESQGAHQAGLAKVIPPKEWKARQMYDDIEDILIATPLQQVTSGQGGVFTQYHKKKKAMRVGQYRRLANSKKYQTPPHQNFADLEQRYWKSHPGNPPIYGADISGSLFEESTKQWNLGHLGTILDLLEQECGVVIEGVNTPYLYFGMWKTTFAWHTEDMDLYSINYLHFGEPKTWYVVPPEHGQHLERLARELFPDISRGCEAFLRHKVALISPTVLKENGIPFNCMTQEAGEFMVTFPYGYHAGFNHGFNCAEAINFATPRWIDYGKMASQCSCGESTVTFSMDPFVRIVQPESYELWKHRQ
Active calls of the source: *; ? = inconclusive; / = not tested or not shown; [ ] = remark or other dose. Sampled rows, rich in hits. Any-hit rate of the full collection: about 3%. Unless noted, the call rests on the fitted dose curve; in most records, active means well fitted curve in the direction sought with a large enough effect; inconclusive means small, poorly fitted or top-dose-only effect, or another doubt; inactive means no such curve, though single readings can be large; an effect the other way counts as inactive or inconclusive. Unless noted, on the % scale 0 is the no-effect control and ±100 the full control effect.

SMILES | Tau fluor cs | Tau fibril ThT | Coupling enz | Tau fibril FP | KDM4E inh
COc1ccccc1NC(=S)NNC(=O)c1nn(C)cc1Cl | -12% | -16% | 1 | -3% | 10µM*
Oc1ccc(C=Nc2ccc3ncccc3c2)c(O)c1 | ? | 6.3µM* | -52* | ? | 4.5µM*
COc1cccc(/C=N/NC(=O)CNC(=O)c2ccco2)c1O | -10% | -14% | 3 | 8% | 14µM*
Cc1cc(NC(=O)c2ccc([N+](=O)[O-])o2)ccc1NC(=O)c1ccco1 | -20% | 14µM* | 1 | 4% | 7%
Cc1ccc(C(=O)Nc2ccc(C(=O)/C=C/c3cccs3)cc2)cc1 | -10% | ? | 3 | -9% | 1%
O=C(Nc1cc(Cl)cc(Cl)c1)c1ccc(F)c(S(=O)(=O)NC2CCCC2)c1 | ? | 1% | / | 10µM* | /
Cc1cc(C)c(C(CC(=O)c2cccs2)C(C#N)C#N)c(C)c1 (configuration not stated) | -22% | 25µM* | 1 | -7% | -5%
Cc1cc(O)cc(O)c1C(=O)OC1(C)C(=O)C=C2C=C(/C=C/C(=O)O)OC=C2C1=O (configuration not stated) | -16% | -16% | -9 | -15% | ?
CCCCCn1c(N)c(C#N)c2nc3ccccc3nc21 | -20% | ? | -3 | -9% | ?
CCOc1ccc(CNC(=O)C2CCN(S(=O)(=O)N3CCCCC3)CC2)cc1 | -12% | -4% | / | -9% | /
O=[N+]([O-])c1cc(C(F)(F)F)ccc1NCCc1c[nH]c2ccccc12 | 10µM*[quencher] | 13µM* | 1 | -2% | -14%
O=[N+]([O-])c1cccc(NN=Nc2ccccc2)c1 | / | / | -3 | / | /
O=C(/C=C/c1ccc2c(c1)OCO2)Nc1nc(-c2ccccc2)cs1 | ? | ? | -7 | -12% | ?
COc1ccccc1-c1noc(CSc2nnc(Cc3ccccc3)n2-c2ccc(C)c(C)c2)n1 | -16% | -17% | / | 10% | /
COc1ccc(N2C(=O)C(CC(=O)Nc3ccccc3)N(CCC3=CCCCC3)C2=O)cc1 (configuration not stated) | -23% | 5% | / | -16% | /
Oc1ccc(N=Nc2ccc(Br)cc2)c(O)c1 | ? | 3.5µM* | 6 | 2% | 16%
Brc1ccc2ncnc(Nc3ccc(N4CCOCC4)cc3)c2c1 | ? | 8.9µM* | -4 | 10% | -6%
O=C1C(Cl)=C(N2CCCC2)C(=O)N1c1ccccc1F | / | / | 3 | / | /
O=C(Nc1cc(F)cc(F)c1)c1ccc(NCCc2ccccc2)c([N+](=O)[O-])c1 | -1% | 7% | -14 | 9% | 1%
CCc1ncc(/C=C2\C(=O)Nc3ccccc32)[nH]1 | -7% | 13µM* | 0 | -6% | -9%
CCn1cc(C(=O)NCCCOC(C)C)c(=O)c2cc(S(=O)(=O)N3CCc4ccccc4C3)ccc21 | -10% | -5% | / | -3% | /
O=C(c1ccccc1)c1coc2ccc(O)c(Cl)c12 | -12% | 8% | 2 | 5% | -3%
Oc1ccc(Br)cc1-c1nc2cnccn2c1NC1CCCCC1 | 14µM*[quencher] | ? | 0 | ? | ?
CCc1ccc(NC(=O)C2CCCN(S(=O)(=O)c3c(C)noc3/C=C/N(C)C)C2)cc1 (configuration not stated) | ? | ? | / | -2% | /
O=C(N/N=C/C1=C(N2CCOCC2)C(=C\c2ccccc2)/CC1)Nc1ccccc1 | -19% | ? | 0 | 0% | -2%
N=C(N)SCc1ccccn1 | -1% | 2% | -80* | 0% | -5%
O=C1c2cccc(O)c2C(=O)c2c(O)cccc21 | ? | ? | 0 | -6% | -7%
CC(C)c1ccc(NC(=O)[C@H]2O[C@@H]3OC(C)(C)O[C@@H]3[C@H]3OC(C)(C)O[C@H]32)cc1 | 1% | 12% | / | 8% | /
